# Assay outcomes (PubChem)
# This is a sample that favours compounds with a hit; in the whole collection about 4.7% have one here.
# SARS 3CLpro inh = SARS-CoV 3CLpro protease inhibition; 0.14% of 290,000 active; P0C6X7; inhibition, % at 6 µM; recombinant SARS-CoV 3CLpro, quenched FRET peptide cleavage; in the data active = inhibition above about 12%
# GDH-TPI counter-1 = inhibits GDH-TPI coupling enzymes, artifact for Mtb FBA screen. GDH-TPI coupled enzyme counterscreen, NADH absorbance. inhibition, % at 4.8 µM. 1.2% of 360,000 active; in the data active = inhibition above about 30%
# CCHFV vOTU inh = CCHFV vOTU protease inhibition | Pep-AMC fluorescence | inhibition, % at 11.5 µM | 0.55% of 370,000 active | AID 651958; in the data active = inhibition above about 30%
# FBA Mtb inh = inhibits M. tuberculosis FBA enzyme | purified M. tuberculosis FBA, fluorescence read-out | inhibition, % at 1 µM | 2.3% of 360,000 active
# RecA splice inh = Mtb RecA intein splicing inhibition. 0.75% of 290,000 active. P9WHJ3. cell-free RecA intein splicing, fluorescence. inhibition, % (concentration not given with the values). AID 2221; in the data active = inhibition above about 30%
# Target sequence (P9WHJ3 whole entry, looked up, canonical isoform): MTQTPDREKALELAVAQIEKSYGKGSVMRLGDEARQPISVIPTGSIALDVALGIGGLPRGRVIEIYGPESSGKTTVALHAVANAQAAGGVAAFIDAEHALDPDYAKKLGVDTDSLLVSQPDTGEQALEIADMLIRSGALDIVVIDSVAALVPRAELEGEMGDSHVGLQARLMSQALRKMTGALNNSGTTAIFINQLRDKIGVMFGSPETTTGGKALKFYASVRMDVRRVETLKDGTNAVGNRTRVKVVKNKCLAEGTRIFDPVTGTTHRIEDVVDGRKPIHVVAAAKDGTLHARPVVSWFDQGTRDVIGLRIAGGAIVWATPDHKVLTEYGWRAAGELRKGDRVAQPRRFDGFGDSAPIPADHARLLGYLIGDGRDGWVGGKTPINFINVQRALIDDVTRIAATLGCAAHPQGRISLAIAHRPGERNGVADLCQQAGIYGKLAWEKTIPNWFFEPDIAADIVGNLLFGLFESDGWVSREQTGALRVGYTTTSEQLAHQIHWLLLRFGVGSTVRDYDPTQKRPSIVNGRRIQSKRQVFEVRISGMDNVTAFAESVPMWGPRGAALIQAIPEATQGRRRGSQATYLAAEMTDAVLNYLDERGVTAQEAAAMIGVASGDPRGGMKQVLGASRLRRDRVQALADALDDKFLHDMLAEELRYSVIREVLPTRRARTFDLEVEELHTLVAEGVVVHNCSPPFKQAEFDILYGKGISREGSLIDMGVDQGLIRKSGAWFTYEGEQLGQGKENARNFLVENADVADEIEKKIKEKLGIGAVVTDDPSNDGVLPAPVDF
# VHR inh abs = inhibitors of human VHR1 phosphatase (DUSP3) | 0.52% of 290,000 active | inhibition, % at 13.3 µM | P51452 | recombinant VHR phosphatase, pNPP absorbance | AID 1654; in the data active = inhibition above about 50%
# Mtb FBA confirm = confirmation of M. tuberculosis fructose-bisphosphate aldolase inhibitors | shares compounds with FBA Mtb inh | AID 651616 | purified M. tuberculosis FBA, fluorescence read-out | 78% of 5,600 active | inhibition, % at 1 µM
# GDH-TPI counter-2 = counter-screen for M. tuberculosis FBA inhibitors: GDH-TPI coupled enzyme inhibition; 81% of 5,600 active; inhibition, % at 1 µM; GDH-TPI coupled enzyme counterscreen, fluorescence; shares compounds with FBA Mtb inh; AID 652141; in the data active = inhibition above about 10%
# Numbers stand for hits; – = inactive; · = not tested or not shown; + = active, no number; ! = repeats disagree. Cut-off read from the data, not from the text of the source, unless noted: active = inhibition above about 27%; inactive = the rest.
SMILES,SARS 3CLpro inh,GDH-TPI counter-1,CCHFV vOTU inh,FBA Mtb inh,RecA splice inh,VHR inh abs,Mtb FBA confirm,GDH-TPI counter-2
CCCCc1cc(=O)oc2cc(OCC(=O)N3CCC(C(=O)O)(c4ccccc4)CC3)ccc12,–,–,–,–,–,–,·,·
CCc1cc2c(=O)c(-c3nc4ccccc4n3C)coc2c(CN2CCCCC2)c1O,–,–,–,–,–,–,·,·
CCOc1ccc2nc(NCCCNC(=O)c3cc(OC)c(OC)c(OC)c3)c(C#N)cc2c1,–,–,–,–,–,–,·,·
COc1ccc2[nH]c(C(=O)NCc3ccc4c(c3)OCO4)cc2c1,–,–,–,38.8,–,–,–,–
COC(=O)[C@]12CCCCC=C1N(CCc1ccc(OC)c(OC)c1)C(=O)[C@H](CC(=O)N1CCN(C(=O)C3CC3)CC1)C2,·,·,–,·,·,·,·,·
OC[C@@H]1[C@@H](c2ccc(Cl)cc2)C(c2ccccc2)=NN1c1ccccc1,·,–,–,54.3,·,·,109.9,78.5
O=C(O)CCN1C(=O)c2ccc(NC(=O)c3cccs3)cc2C1=O,–,–,–,32,–,–,183,171
CC(C)Sc1nnc(NC(=O)c2ccco2)s1,–,–,–,–,–,–,·,·
Cc1cccn2c(=O)c3cc(C(N)=S)c(=N)n(CCCOC(C)C)c3nc12,–,–,–,62.6,–,–,–,–
COc1ccc(C(=O)NNC2=NS(=O)(=O)c3ccccc32)cc1OC,–,–,–,–,–,–,·,·
Fc1ccc2nc(Nc3nc4c(F)cccc4s3)sc2c1,–,–,–,35,–,–,–,–
O=C(NC1=NCCS1)c1ccc(Cl)cc1,–,–,–,–,–,–,·,·
COc1cc(/C=C2\C(=O)ON=C2c2ccccc2)cc(Cl)c1O,–,–,–,–,–,–,·,·
O=C(CSc1nc2scc(-c3ccccc3)c2c(=O)[nH]1)Nc1ccccc1,–,–,–,33,–,–,–,–
CCCNC(=O)c1cc(C2CCCCN2S(=O)(=O)c2ccccc2)on1 (stereo unspecified),·,–,–,–,·,·,·,·
CCOc1ccc(-c2cc(C)n3nc(C(N)=O)cc3n2)cc1,–,–,–,52.5,–,–,–,–
Cc1ccc(CNc2oc(-c3ccco3)nc2C#N)cc1,–,–,–,54,–,–,–,–
CN1CCN(CCCNC(=O)c2cn(C3CCCCC3)c(=O)c3c2c2ccccc2n3C)CC1,–,–,–,30.7,–,–,36.9,40.9
COc1ccc(-c2nc3ccc(C)cn3c2Cc2ccsc2)cc1OC,·,·,–,52,·,·,116,73
COc1ccc(-c2cc(-c3ccco3)[nH]c(=O)c2C#N)cc1OC,–,–,–,49,–,–,44,36
Cc1ccc(S(=O)(=O)N2CCc3ccccc3CC2)cc1,·,–,–,–,·,·,·,·
NNC(=O)c1cc(-c2cccs2)nc2ccccc12,–,–,–,44.4,·,–,110.2,91.9
CC(=O)Nc1cc(-c2ccc(C(=O)N3CCOCC3)cc2)cn2c(-c3ccc(S(C)(=O)=O)cc3)cnc12,·,–,–,27.7,·,·,+,+
CCOC(=O)Cc1csc2nc(-c3ccccc3)cn12,·,·,–,·,·,·,·,·
Cc1cc(=O)oc2cc(OC(=O)c3ccccc3)ccc12,–,–,–,74.9,–,–,+,+
SMILES,SARS 3CLpro inh,GDH-TPI counter-1,CCHFV vOTU inh,FBA Mtb inh,RecA splice inh,VHR inh abs,Mtb FBA confirm,GDH-TPI counter-2
Cn1c(=O)c2cc(NC(=O)CCc3cccc(Cl)c3)ccc2n1Cc1cccc(C(F)(F)F)c1,·,–,–,37,·,·,96,84
O=C(CN1CCOCC1)Nc1c2c(nc3ccccc13)N(Cc1ccccc1)CC2,–,–,–,44.0,–,–,60.2,50.9
CCOc1cc(/C=C2/N=C(c3ccc4c(c3)OCO4)OC2=O)ccc1OC(C)=O,·,–,–,–,·,·,·,·
CCOc1c2ccc(C(=O)NC3CCCc4ccccc43)cc2nn1C (stereo unspecified),–,–,–,59,–,–,30,22
Cc1cccc(-c2nc(C#N)c(N3CCCCC3)o2)c1,–,–,–,38,–,–,36,33
CC(=O)N1CCC2(CC1)CC(=O)c1cc(Cl)ccc1O2,·,–,–,–,–,·,·,·
Cc1nc2c(C(=O)N3CCC4(CC3)OCCO4)cnn2c(C)c1Cc1cccc(Cl)c1,–,–,–,31,–,–,+,192
COc1ccc(C2CC(c3ccccc3Br)=NN2c2ccc(S(N)(=O)=O)cc2)cc1 (stereo unspecified),·,–,–,45.5,·,·,153.7,77.3
O=C(O)C1CCCN1c1nc(-c2ccc(Cl)c(Cl)c2)cc(C(F)(F)F)n1 (stereo unspecified),·,–,–,–,·,·,·,·
CCOC(=O)[C@@]12CCCC=C1N(CCc1ccc(Cl)cc1)C(=O)[C@H]2CC(=O)NCC12CC3CC(CC(C3)C1)C2,·,·,–,·,·,·,·,·
CCOC(=O)c1sc(-c2ccc(OC)cc2)cc1NC(C)=O,–,–,–,79,–,–,153,134
CCCCN1CC(COCc2ccccc2)Oc2cccc(N3CCCCC3)c2S1(=O)=O (stereo unspecified),·,·,–,·,·,·,·,·
Cc1nn(-c2ccccc2)c(C)c1NC(=O)COC(=O)c1cccc(OC(F)F)c1,·,–,–,–,–,·,·,·
c1ccc2c(c1)oc1c(-c3cccc4nccn34)cccc12,·,–,–,90.5,·,·,49.7,44.2
O=C(NCc1ccc(Cl)cc1Cl)C1CC(=O)N(Cc2ccccc2)C1 (stereo unspecified),–,–,–,–,–,–,·,·
C=CCN(c1ccccc1)S(=O)(=O)c1cccc(C(=O)O)c1,–,–,–,54,–,–,199,189
CCC(=O)NCCNc1nc2cc(C)c(C)cc2cc1C#N,–,–,–,53.0,–,–,–,–
O=C(OCc1ccc(Br)cc1F)c1cc2ccccc2oc1=O,–,–,–,67,·,–,191,153
C/C(=N\N=C(N)N)c1cc(Cl)ccc1Cl,–,–,–,–,–,–,·,·
COc1ccc2cc(C(=O)NCc3ccccc3)c(=O)oc2c1,–,–,–,33,–,–,65,50
COC(=O)c1ccc(C#Cc2ccccc2)o1,–,–,–,57.8,–,–,49.2,57.1
O=C(Nc1nnc(/C=C/c2ccccc2)s1)c1ccco1,–,74,–,34,–,–,–,–
Fc1ccc(-c2cc(C(F)(F)F)n3ncnc3n2)cc1,–,–,–,85,–,–,130,129
COc1ccc(C(C#N)=Cc2ccc(N(C)CCC#N)cc2)cc1,·,–,–,–,·,·,·,·
CCN(CC)CCCNC(=O)CCc1c(C)n(CC)c2cc(-c3ccccc3OC)nn2c1=O,–,–,–,65.0,–,–,195.4,118.2
Cc1[nH][nH]c(=O)c1C(c1ccc(-c2ccc(Cl)c(C(=O)O)c2)o1)c1c(C)[nH][nH]c1=O,–,–,–,–,·,–,·,·
